Marburg entry inh: Marburg virus entry inhibition; Marburg virus pseudotyped entry inhibition, cell reporter; Potency, µM (titrated, usually from 37.8 µM), without a hit: top-dose activity change, negative = inhibition, actives largely listed as inhibitors; 300,000 tested, 1.8% active; AID 540276; calls by dose curve; tested in HEK293 cells; also: potency is read from the fitted curve at half-maximal effect; % is scaled to controls: 0 for no effect and ±100 for the full control effect
Cycloheximide cs: counter-screen for Shiga toxin inhibitors: cycloheximide protein synthesis inhibition | 300,000 tested, 12% active | cell reporter, cycloheximide protein synthesis inhibition counterscreen | AID 2314 | max response, %; in the data active = max response mostly above about 13%, no sharp cut-off; inactive = mostly below about 14%; also: read at 38.3 µM for the half of the compounds with a filed dose; 0% is about no effect
LASV entry inh: Lassa virus entry inhibition | Lassa virus pseudotype entry inhibition, cell reporter | Potency, µM (titrated, usually from 37.9 µM), inactives show top-dose activity change, negative = inhibition, hits mostly inhibitors | 300,000 tested, 1.2% active | AID 540256; calls by dose curve; tested in HEK293 cells; also: potency is read from the fitted curve at half-maximal effect; % is scaled to controls: 0 for no effect and ±100 for the full control effect; nearly all actives have a fitted effect of over 50% in size
Shiga toxin inh: Shiga toxin inhibition; inhibition, % at 38.7 µM; Vero cells, Shiga toxin protein synthesis inhibition reporter; 290,000 tested, 9.2% active; in the data active = inhibition mostly above about 28%, no sharp cut-off; inactive = mostly below about 43%; also: 0% is about no effect
Active calls of the source: *; ? = inconclusive; · = no result shown; + = active, no number; ! = not active in a repeat; [ ] = another dose, or the depositor's remark. Compounds with a hit are over-represented: about 12% of the library has one in this group of screens.

SMILES	Marburg entry inh	Cycloheximide cs	LASV entry inh	Shiga toxin inh
Cc1ccc(-c2noc(COc3ccccc3C)n2)cc1	-34%[46.1 µM]	29*	10%	55
CC(SCc1ccccc1)C(=O)N/N=C/c1cc2c(cc1Br)OCO2 (centres undefined)	?	15	23µM*	18
O=C(COC(=O)c1ccc(Cl)cc1)NC1CCCCCC1	?	·	13%	·
O=C(Oc1cc(Cl)ccc1Cl)c1ccc(N2CCOCC2)c([N+](=O)[O-])c1	13%	-5	-1%	-9
CC(C)=C1SC(N2CCCCC2)=NC1=O	4%	11	7%	-4
CC(C)CNC(=O)c1ccc(COc2ccc(Cl)cc2Cl)o1	-17%	4	11µM*	20
CCOc1cc(/C=N/Nc2nnc(C)n2N)ccc1O	·	25*	·	50*
CCNC(=S)NNC(=O)c1cc(-c2ccc(OC)cc2)nc2ccccc12	0.65µM*	16	3.3µM*	-7
Cc1cccc(CNS(=O)(=O)c2ccc(-c3coc(C)n3)cc2)c1	·	·	6%[46.1 µM]	·
COc1ccccc1NC(=O)c1cnc(SCC(=O)NCCc2ccccc2)n(C)c1=O	-6%	·	-24%	·
COc1ccc(NC(=O)CSc2nc3ccccc3c(=O)n2CCCN2CCCCC2)c(OC)c1	?	10	-27%	-12
CC(C)(C)c1nn(-c2ccccc2)c2[nH]c(=O)c(C=O)cc12	·	7	·	-11
CCOCC(=O)Nc1ccc(OCc2ccccc2)cc1	14%[46.1 µM]	35*	13%[46.1 µM]	46*
CC(C)C(=O)N1c2nc(C(C)C)nn2C2(CCCCC2)[C@@H]2CCCC[C@@H]21	-8%[46.1 µM]	·	2%[46.1 µM]	·
COc1ccc(-n2nnnc2SCC(=O)Nc2ccc3c(c2)OCCO3)c(OC)c1	-4%	46*	?	74*
CCN(CC)c1ccc(NC(=O)c2cc(CN3CCCC3)on2)c(C)c1	·	·	-4%[46.1 µM]	·
CN1CCCN=C1COC(=O)[C@@](O)(c1ccccc1)C1CCCCC1	-6%	·	·	·
Cc1ccc(C(=O)OCC(=O)c2cc(C)n(CC3CCCO3)c2C)cc1 (centres undefined)	?	40*	-10%	107*
O=c1cc(Cn2ccnc2)c2cc(O)ccc2o1	·	-9	·	-3
O=C1c2ccccc2C(=O)N1/N=C/c1ccc(O)c(O)c1	-12%	9	9%	47*
O=C(O)c1cccc(Cn2c(Cl)c(/C=N/NC(=O)c3ccccc3)sc2=O)c1	9%	3	-10%	17
COc1ccc(Nc2ncc3c(n2)CCN(Cc2ccccc2C)C3)c(OC)c1	·	·	-8%[46.1 µM]	·
CCN(CC)CCNC(=O)c1ccc(NC(=O)c2cccc(S(=O)(=O)N3CCc4ccccc43)c2)cc1	8.9µM*	·	-4%	·
Cc1ccc(OCCn2cnc3sc(C(N)=O)c(C)c3c2=O)cc1	·	10	·	-3
CCCC(=O)Nc1ccc2nc(SCCOc3ccccc3)sc2c1	-26%[46.1 µM]	·	-16%[46.1 µM]	·
SMILES	Marburg entry inh	Cycloheximide cs	LASV entry inh	Shiga toxin inh
CC(=O)NCCNc1ccc([N+](=O)[O-])cn1	13%	-3	-3%	-14
COc1ccc(-c2ccc(C(C)=O)cc2)cc1C1C2C=CCCC2(C)C(=O)N1Cc1ccccc1 (centres undefined)	·	11	·	17
O=C(/C=C/Nc1cccc(O)c1)c1ccccc1	?	15	?	16
CCOC(=O)c1cnc2c(ccc3ccccc32)c1Nc1cccc(Cl)c1	·	·	18%[46.1 µM]	·
Cc1nn(Cc2ccc(Cl)c(Cl)c2)c(C)c1NC(=O)c1cc(-c2ccc3c(c2)OCO3)on1	6.5µM*	3	?	-14
COc1ccccc1NC(=O)NC1(C(=O)NCC2CCCO2)CCCCC1 (centres undefined)	6%[46.1 µM]	-5	-9%[46.1 µM]	-4
Cc1ccc(C(=O)Nc2nc(-c3cccnc3)cs2)o1	-5%	22	10%	26
CSc1ncc(C(=O)Nc2ccc(C(C)=O)cc2)c(C)n1	·	35*	·	80*
COc1cc(CC(=O)Oc2ccc3c(c2)OCO3)cc(OC)c1OC	7%	-2	3%	-7
CCOC(=O)NC(=S)Nc1ccc(C(C)(C)C)cc1Br	?	22*	1%	25
Cc1cc(C)n(CCc2nc(-c3ccco3)cs2)n1	12%	-1	-11%	24
O=C(CSc1nnc(Cn2nnc3ccccc32)o1)N(Cc1ccc(Cl)cc1)c1ccccc1	6.3µM*	-2	?	-14
O=C(CNC(=O)c1ccccn1)N=Nc1c(O)[nH]c2ccccc12	?	22	?	47*
C=CCn1c(SCC(=O)NC2CC2)nnc1-c1cccc(OC)c1	0%[46.1 µM]	-2	7%[46.1 µM]	-12
O=C(Nc1cccnc1N1CCOCC1)c1cc2ccccc2oc1=O	2%	26*	15%	47*
CCC(Sc1nnnn1C)C(=O)Nc1ccc(C(C)=O)cc1 (centres undefined)	30%	23*	30%	115*
CC(=O)Nc1ccc(-c2cc(N)n(-c3ccccc3)n2)cc1	-16%	64*	-19%	69*
Cc1ccccc1OCC(O)CN1CCN(CCN2C(=O)c3cccc4cccc(c34)C2=O)CC1 (centres undefined)	?	-2	?	-22
CC(=O)Nc1cccc(NC(=O)CSc2nc(C)c(C)c(C)c2C#N)c1	?	11*	28%	-2
Cc1ccccc1-c1nc(CNC(=O)NC2CCCCC2)c(C)o1	·	·	-7%[46.1 µM]	·
CS(=O)(=O)Oc1ccc2c(c1)O/C(=C\c1cccc([N+](=O)[O-])c1)C2=O	·	4	·	29
CCOc1cc(C(=O)OCC(=O)c2cc(C)n(CC3CCCO3)c2C)ccc1OCC(=O)N1CCOCC1 (centres undefined)	·	32*	·	53*
COc1ccc(C[C@@H]2OC3(C=CC(=O)C=C3)O[C@H]2Cc2ccc(OC)cc2)cc1	2.5µM*	·	?	·
O=C(COC(=O)c1ccc(O)cc1)NCCC1=CCCCC1	·	8	·	5
CCOc1ccc2c(c1)c(N=NC(=N)N)c(O)n2C	-45%	-1	-30%	-11
SMILES	Marburg entry inh	Cycloheximide cs	LASV entry inh	Shiga toxin inh
COCCNC(=O)/C(C#N)=C/C=C/c1ccccc1[N+](=O)[O-]	?	17*	?	21
CC(C)=CCC/C(C)=C/CO/N=C1\C[C@@H](O)[C@@H](O)[C@@H]2[C@@H]3C(=O)N(C[C@@H]4CCCO4)C(=O)[C@@H]3CC[C@H]12	-5%[14.2 µM]	·	·	·
Clc1ccc2[nH]c3c(NCCN4CCOCC4)ncnc3c2c1	-20%	7	?	24
O=C(N/N=C/c1c[nH]c2ccccc12)c1cccs1	24%[46.1 µM]	45*	13%[46.1 µM]	94*
CC(=O)c1ccc(S(=O)(=O)N2CCN(C(C)=O)CC2)cc1	18%	-1	12%	-9
COCCn1c(C)cc(/C=N/NC(=O)c2cc3ccccc3cc2O)c1C	11%	·	0%	·
COc1ccccc1OCCOC(=O)Nc1ccccc1	26%	13*	24%	26*
CCSc1nnc(-c2ccc(OC)cc2)o1	-24%	56*	3%	98*
COc1ccc(Cl)cc1S(=O)(=O)Nc1cccc(-c2ccc(N3CCOCC3)nn2)c1	·	·	-7%[46.1 µM]	·
CCOC(=O)c1c(C)[nH]c(C(=O)N/N=C/c2cccc(OC)c2)c1C	?	15*	?	+
Cc1cccc(-n2cc(C(=O)O)c(=O)cc2C)c1	16%[46.1 µM]	-3	11%[46.1 µM]	26
O=C(CCCOc1ccc(Cl)cc1Cl)NCCCO	15%	12	0%	-20
COc1cccc(C2C(C#N)=C(N)OC3=C2C(=O)CC(c2ccco2)C3)c1OCc1ccc(F)cc1 (centres undefined)	16µM*!	-4	?	-8
COc1cccc(Cn2cc(C)cc(NC(=O)NCc3ccccc3)c2=O)c1	·	15*	·	·
COc1ccc(C2=NOC(CN3C(=O)c4ccccc4S3(=O)=O)C2)cc1 (centres undefined)	-11%	64*	?	125*
CCc1ccc(/C=C2\Oc3cc(OS(C)(=O)=O)ccc3C2=O)cc1	-15%	14*	?	-7
COc1ccc(C2C=C3CN(C(=O)OC(C)(C)C)S(=O)(=O)C3CC2OC(=O)c2cccc(C)c2)cc1 (centres undefined)	·	5	·	16
O=C(/C=N/NC(=O)c1ccc(Cl)cc1Cl)c1ccccc1	-10%[46.1 µM]	30*	25%[46.1 µM]	72*

Screens (PubChem BioAssay)
